About 83,000 compounds went through this panel and 20% of them were active in at least one assay; those are over-represented in the sample as a whole.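 Interpretation: 100, growth as untreated; towards 0, rising growth inhibition; 0, no net growth; 0 to -100, cell death. Compounds scoring below 10 were considered active.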 Unmarked numbers belong to inactive results. Activity calls are given as the source filed them.
How the values were obtained:
Assay in all cases: NCI-60 one-dose screen, 48 h (100 = growth as untreated, 0 = no growth, -100 = all killed)
[1] = tested on: HCT-15 colon; conditions: 10 µM unless noted
[2] = tested on: SNB-19 CNS; conditions: 10 µM unless noted
[3] = tested on: U251 CNS; conditions: 10 µM unless noted
[4] = tested on: PC-3 prostate; conditions: 10 µM unless noted
[5] = tested on: SK-MEL-5 melanoma; conditions: 10 µM unless noted
[6] = tested on: UACC-62 melanoma; conditions: 10 µM unless noted
[7] = tested on: LOX IMVI melanoma; conditions: 10 µM unless noted
[8] = tested on: SK-MEL-28 melanoma; conditions: 10 µM unless noted
[9] = tested on: SK-MEL-2 melanoma; conditions: 10 µM unless noted
[10] = tested on: EKVX NSCLC; conditions: 10 µM unless noted
[11] = tested on: SN12C renal; conditions: 10 µM unless noted
[12] = tested on: UO-31 renal; conditions: 10 µM unless noted
[13] = tested on: TK-10 renal; conditions: 10 µM unless noted
[14] = tested on: ACHN renal; conditions: 10 µM unless noted
[15] = tested on: CAKI-1 renal; conditions: 10 µM unless noted
[16] = tested on: A498 renal; conditions: 10 µM unless noted
[17] = tested on: CCRF-CEM leukemia; conditions: 10 µM unless noted
[18] = tested on: MOLT-4 leukemia; conditions: 10 µM unless noted
[19] = tested on: SNB-75 CNS; conditions: 10 µM
[20] = tested on: HT29 colon; conditions: 10 µM unless noted

SMILES | growth [1] | growth [2] | growth [3] | growth [4] | growth [5] | growth [6] | growth [7] | growth [8] | growth [9] | growth [10] | growth [11] | growth [12] | growth [13] | growth [14] | growth [15] | growth [16] | growth [17] | growth [18] | growth [19] | growth [20]
CC(NNC(C)c1ccccc1)c1ccccc1 (stereo not given) | 105% | 100% | 106% | 94% | 101% | 110% | 101% | 118% | 110% | 97.2% | 116% | 93.1% | 105% | 108% | 89% | 97.9% | 118% | 113% | – | –
c1cc(C2=N[C@@H]3c4ccccc4C[C@@H]3O2)nc(C2=N[C@@H]3c4ccccc4C[C@@H]3O2)c1 | 94.7% | 97.7% | 101% | 98.3% | 102% | 102% | 97% | 108% | 103% | 89.4% | 97% | 94.6% | 101% | 102% | 92.4% | 102% | 102% | 106% | – | –
COC(=O)c1nc(-c2ccccc2)oc1S(=O)(=O)N1CCN(c2cccc(Cl)c2)CC1 | 65.5% | 63.6% | 72.2% | 82% | 99.3% | 79.7% | – | 88.3% | 90% | 93.4% | 74.5% | 62.9% | 89.4% | 84.8% | 32.6% | 111% | 4.91% (active) | 39.3% | – | –
CC1(c2ccc(Cl)cc2)OC(=O)CC(=O)O1 | 102% | – | 102% | 101% | – | 102% | 106% | 112% | – | 98.4% | 102% | 90.3% | 121% | 98.5% | 94.9% | 101% | 100% | 100% | 99% | –
O=S(=O)(NCCNc1nccc(-c2c(-c3ccc(O)cc3)nc3sccn23)n1)c1cccc2ccccc12 | 100% | 99.7% | 95.3% | 97.5% | 102% | 106% | 101% | 111% | 124% | – | 97.7% | 85.1% | 98.2% | 107% | 99.7% | 104% | 97.8% | 87.6% | – | –
N=C(N)c1ccc(-c2ccc(-c3ccc4ccccc4c3)s2)cc1 | 3.41% (active) | 97.1% | 27% | 91.6% | 93.9% | 96.9% | – | 100% | 104% | 105% | 95.8% | – | 27% | 97.1% | 92.3% | 91.3% | 64.1% | 76.3% | – | –
CN(C)CCOC(=O)Nc1ccccc1Cl | 103% | 104% | 108% | 93.5% | 104% | 110% | 101% | 115% | 118% | 115% | 104% | 86.6% | 106% | 108% | 97.7% | 112% | 93.4% | 99.2% | – | –
O=S(=O)(CC(O)(c1ccccc1)c1ccccc1)CC(O)(c1ccccc1)c1ccccc1 | 96.4% | – | 70.7% | 80.4% | 88.6% | 93.7% | 76% | 86% | 109% | 73.8% | 90.1% | 92.9% | 107% | 78.1% | 66.9% | 98.7% | 64.8% | 96.7% | 58.4% | –
Cc1cc(C(C)(C)C)ccc1S | – | – | 109% | 85.6% | 111% | 98.6% | 103% | 104% | 93.4% | 123% | 100% | 90.3% | 107% | – | 93.1% | 92.8% | 96% | 81.3% | 91.4% | 97.5%
NC(=N\N=C/c1ccc(O)cc1)/C(N)=N\N=C/c1ccc(O)cc1 | – | 92.7% | 72.3% | 33.1% | 28.7% | 30.3% | 28.7% | 88.2% | 59% | 65.5% | 74.2% | 28.5% | 83.4% | – | 41.5% | 84.5% | 10.8% | -8.61% (active) | 94.4% | 105%
O=C(/C=C/c1ccccc1)c1cccc(O)c1 | – | – | 61.9% | 103% | 107% | – | 81.7% | 104% | 115% | 108% | – | 72.6% | 109% | – | 93.6% | 114% | – | 86.7% | – | 32.3%
CC(C)(C)N1CCC1C(N)=O (stereo not given) | – | 99.4% | – | 95.3% | 107% | 91.5% | – | 114% | 159% | 92.2% | 104% | 131% | 91.8% | – | 83% | 136% | 93% | 120% | 89.3% | 109%
COC(=O)c1cc(=O)nc(N/N=C/c2ccco2)s1 | – | 105% | 104% | 95.7% | – | 106% | 101% | 104% | 117% | – | 102% | 87.5% | 118% | 104% | 105% | 99.5% | 95.6% | 94.9% | 96.2% | 106%
c1cc2[nH]ncc2cc1-c1nc2ccc3[nH]ncc3c2c2c1CCC2 | – | 69.5% | 43.6% | 54.5% | 56.6% | 15.4% | 40.4% | – | 19% | – | 63.9% | 38% | 30.8% | 23.8% | 23.3% | -3.31% (active) | 30.2% | 20.9% | 34.9% | 37.9%
c1ccc(-c2nnc(-c3ccccn3)s2)nc1 | – | 97.9% | – | 93.8% | 97.2% | 95.7% | – | 127% | 104% | 79.6% | 114% | 76.3% | 123% | – | 50.1% | 117% | 80.8% | 109% | 70.4% | 104%
CCCCN(CCCC)C(=O)CC | 101% | 114% | 120% | 98.2% | – | 106% | 104% | – | 112% | 105% | 109% | 99.5% | 114% | 112% | 109% | 97.7% | 96.8% | 97.8% | – | –
O=C(CSc1nc2ccccc2[nH]1)Nc1ccc(-c2nc3ccccc3s2)c(Cl)c1 | – | 65% | – | 26.3% | – | 49.3% | – | 0.271% (active) | 51.2% | 27.1% | 35.1% | 8.16% (active) | 30.1% | – | 26.9% | 71.8% | – | 81.3% | -28.5% (active) | 14.7%
CC1=NC2=CC=CC3=NC(C(Cl)(Cl)Cl)=NC(=N1)N23 | – | 84.5% | 74.3% | 86.3% | 88.4% | 69.5% | 80.6% | 86.1% | 86.6% | 76.1% | 86.7% | – | 112% | 61% | 61.3% | 81.9% | 70.1% | 4.18% (active) | 56.2% | 60%

Reference: PubChem BioAssay (NCI)
